Experimental data reported in PubChem BioAssay AID1159580 (chemical genetic matrix, 2015).
Among all 5,500 compounds or so, about 2,000 (36%) were called active. Inconclusive results (about 18%) are left out. Cut-off read from the data, not from the text of the source: active = normalized growth mostly below about 0.91 (no sharp cut-off); inconclusive = no clear call, values can overlap the other calls; inactive = mostly above about 0.92. Some of the results follow.

Test: chemical genetic growth profiling, strain panel (AID 1159580);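 note: tested at 20 µM; growth read once vehicle control cultures reached saturation at 30 °C; 1 = growth at the plate median or of vehicle wells; lower values mean less growth of the strain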
Conditions: growth OD

Measured: normalized growth

C=CC(C)(O)CC/C=C(\C)CCC=C(C)C (stereo not drawn)
active: S. cerevisiae deletion strains, locus YLR221C, strain rsa3, active compounds read low 0.9 | S. cerevisiae deletion strains, locus YLR262C, strain YPT6 (second series), active compounds read low 0.842 | S. cerevisiae deletion strains, locus YLR320W, strain mms22, active compounds read low 0.846 | S. cerevisiae deletion strains, locus YLR357W, strain rsc2, active compounds read low 0.81 | S. cerevisiae deletion strains, locus YMR125W, strain sto1, active compounds read low 0.828 | S. cerevisiae deletion strains, locus YNL071W, strain lat1, active compounds read low 0.85 | S. cerevisiae deletion strains, locus YNL233W, strain BNI4, active compounds read low 0.788 | S. cerevisiae deletion strains, locus YNL248C, strain rpa49, active compounds read low 0.883 | S. cerevisiae deletion strains, locus YOR001W, strain rrp6, active compounds read low 0.887 | S. cerevisiae deletion strains, locus YOR083W, strain WHI5, active compounds read low 0.882 | S. cerevisiae deletion strains, locus YOR270C, strain vph1, active compounds read low 0.757 | S. cerevisiae deletion strains, locus YPL051W, strain arl3, active compounds read low 0.907 | S. cerevisiae deletion strains, locus YPL078C, strain atp4, active compounds read low 0.863 | S. cerevisiae deletion strains, locus YPL106C, strain sse1, active compounds read low 0.793
inactive: S. cerevisiae deletion strains, locus YKL009W, strain mrt4, active compounds read low 0.952 | S. cerevisiae deletion strains, locus YKL068W, active compounds read low 0.994 | S. cerevisiae deletion strains, locus YKL085W, strain MDH1 (second series), active compounds read low 0.996 | S. cerevisiae deletion strains, locus YKL085W, strain MDH1, active compounds read low 0.996 | S. cerevisiae deletion strains, locus YKL160W, strain elf1, active compounds read low 0.903 | S. cerevisiae deletion strains, locus YKL190W, strain CNB1, active compounds read low 0.97 | S. cerevisiae deletion strains, locus YKR001C, strain vps1, active compounds read low 1 | S. cerevisiae deletion strains, locus YKR026C, strain gcn3, active compounds read low 0.951 | S. cerevisiae deletion strains, locus YKR091W, strain srl3, active compounds read low 0.97 | S. cerevisiae deletion strains, locus YLL001W, strain dnm1, active compounds read low 0.978 | S. cerevisiae deletion strains, locus YLL026W, active compounds read low 0.972 | S. cerevisiae deletion strains, locus YLL041C, strain sdh2, active compounds read low 0.973 | S. cerevisiae deletion strains, locus YLR027C, strain aat2, active compounds read low 0.967 | S. cerevisiae deletion strains, locus YLR039C, strain RIC1, active compounds read low 0.882 | S. cerevisiae deletion strains, locus YLR058C, strain SHM2, active compounds read low 0.949 | S. cerevisiae deletion strains, locus YLR102C, strain apc9, active compounds read low 1 | S. cerevisiae deletion strains, locus YLR113W, strain HOG1, active compounds read low 0.868 | S. cerevisiae deletion strains, locus YLR258W, strain gsy2, active compounds read low 0.966 | S. cerevisiae deletion strains, locus YLR262C, strain YPT6, active compounds read low 0.926 | S. cerevisiae deletion strains, locus YLR268W, strain sec22, active compounds read low 1 | S. cerevisiae deletion strains, locus YLR330W, strain CHS5, active compounds read low 0.925 | S. cerevisiae deletion strains, locus YLR342W, strain FKS1 (second series), active compounds read low 0.878 | S. cerevisiae deletion strains, locus YLR342W, strain FKS1, active compounds read low 0.974 | S. cerevisiae deletion strains, locus YLR370C, strain arc18, active compounds read low 0.921 | S. cerevisiae deletion strains, locus YLR371W, strain rom2, active compounds read low 0.962 | S. cerevisiae deletion strains, locus YLR384C, strain iki3, active compounds read low 0.98 | S. cerevisiae deletion strains, locus YLR418C, strain cdc73, active compounds read low 0.911 | S. cerevisiae deletion strains, locus YML016C, strain PPZ1, active compounds read low 0.996 | S. cerevisiae deletion strains, locus YML032C, strain rad52, active compounds read low 0.926 | S. cerevisiae deletion strains, locus YML120C, strain ndi1, active compounds read low 0.919 | S. cerevisiae deletion strains, locus YML124C, strain tub3, active compounds read low 1.01 | S. cerevisiae deletion strains, locus YMR058W, strain fet3, active compounds read low 0.95 | S. cerevisiae deletion strains, locus YMR078C, strain ctf18, active compounds read low 1.01 | S. cerevisiae deletion strains, locus YMR129W, active compounds read low 0.967 | S. cerevisiae deletion strains, locus YMR205C, strain PFK2, active compounds read low 0.911 | S. cerevisiae deletion strains, locus YMR223W, strain ubp8, active compounds read low 0.957 | S. cerevisiae deletion strains, locus YMR231W, strain pep5, active compounds read low 0.999 | S. cerevisiae deletion strains, locus YMR307W, strain GAS1, active compounds read low 0.621 | S. cerevisiae deletion strains, locus YNL067W, strain RPL9B, active compounds read low 0.943 | S. cerevisiae deletion strains, locus YNL153C, strain GIM3, active compounds read low 0.921 | S. cerevisiae deletion strains, locus YNL183C, strain NPR1, active compounds read low 0.948 | S. cerevisiae deletion strains, locus YNL209W, strain ssb2, active compounds read low 0.977 | S. cerevisiae deletion strains, locus YNL250W, strain rad50, active compounds read low 0.994 | S. cerevisiae deletion strains, locus YNL271C, strain bni1, active compounds read low 1 | S. cerevisiae deletion strains, locus YNL298W, strain CLA4, active compounds read low 0.951 | S. cerevisiae deletion strains, locus YNL307C, strain MCK1, active compounds read low 1 | S. cerevisiae deletion strains, locus YNL322C, strain KRE1 (second series), active compounds read low 0.993 | S. cerevisiae deletion strains, locus YNR049C, strain mso1, active compounds read low 0.966 | S. cerevisiae deletion strains, locus YNR052C, strain pop2, active compounds read low 0.933 | S. cerevisiae deletion strains, locus YOL006C, strain TOP1, active compounds read low 0.816 | S. cerevisiae deletion strains, locus YOL012C, strain htz1 0.833 | S. cerevisiae deletion strains, locus YOL147C, strain pex11, active compounds read low 0.987 | S. cerevisiae deletion strains, locus YOR061W, strain CKA2, active compounds read low 0.977 | S. cerevisiae deletion strains, locus YOR069W, strain VPS5, active compounds read low 0.984 | S. cerevisiae deletion strains, locus YOR070C, strain gyp1, active compounds read low 0.981 | S. cerevisiae deletion strains, locus YOR080W, strain dia2, active compounds read low 0.972 | S. cerevisiae deletion strains, locus YOR106W, strain vam3, active compounds read low 0.881 | S. cerevisiae deletion strains, locus YOR136W, strain idh2, active compounds read low 1.01 | S. cerevisiae deletion strains, locus YOR144C, strain elg1, active compounds read low 0.999 | S. cerevisiae deletion strains, locus YOR184W, strain ser1, active compounds read low 0.941 | S. cerevisiae deletion strains, locus YOR231W, strain MKK1, active compounds read low 0.873 | S. cerevisiae deletion strains, locus YOR265W, strain rbl2, active compounds read low 0.983 | S. cerevisiae deletion strains, locus YOR290C, strain snf2, active compounds read low 0.875 | S. cerevisiae deletion strains, locus YOR316C, strain cot1, active compounds read low 0.997 | S. cerevisiae deletion strains, locus YPL055C, strain LGE1, active compounds read low 0.88 | S. cerevisiae deletion strains, locus YPL240C, strain hsp82, active compounds read low 0.96 | S. cerevisiae deletion strains, locus YPL241C, strain CIN2, active compounds read low 1 | S. cerevisiae deletion strains, locus YPL256C, strain CLN2, active compounds read low 0.838 | S. cerevisiae deletion strains, locus YPR119W, strain clb2, active compounds read low 1.02 | S. cerevisiae deletion strains, locus YPR141C, strain kar3, active compounds read low 1 | S. cerevisiae deletion strains, locus YPR163C, strain tif3, active compounds read low 1.02 | S. cerevisiae deletion strains, locus YPR167C, strain met16, active compounds read low 0.988 | S. cerevisiae deletion strains, strain wtn01, active compounds read low 0.99 | S. cerevisiae strains, strain wild type, active compounds read low 0.924
